Screening results (PubChem BioAssay)
MEKK2wt PB1 HTS: raises or lowers MEK5 binding to wildtype human MEKK2 PB1 domain | Q9Y2U5 | bead flow cytometry, Alexa488-MEK5 binding to MEKK2 WT; actives lie on both sides | binding response (% of control), % at 10 µM | actives 1.1% (n = 290,000) | AID 1531; in the data active = binding response below about 67% or above about 130%
UBC13 inh: human UBC13 polyubiquitination inhibition; actives 0.47% (n = 330,000); AID 485273; inhibition, % at 20 µM; UBC13 polyubiquitin chain formation, TR-FRET; P61088; in the data active = inhibition above about 45%, passing the limit was not always enough
ATG4B inh: blocks human ATG4B protease cleavage of LC3 substrate | ATG4B cleavage of LC3-PLA2, NBD-HPC fluorescence, 1 h | actives 0.51% (n = 340,000) | Q9Y4P1 | inhibition, % at 8.33 µM | AID 504462; in the data active = inhibition above about 40%
Target sequence (Q9Y4P1 whole entry, looked up): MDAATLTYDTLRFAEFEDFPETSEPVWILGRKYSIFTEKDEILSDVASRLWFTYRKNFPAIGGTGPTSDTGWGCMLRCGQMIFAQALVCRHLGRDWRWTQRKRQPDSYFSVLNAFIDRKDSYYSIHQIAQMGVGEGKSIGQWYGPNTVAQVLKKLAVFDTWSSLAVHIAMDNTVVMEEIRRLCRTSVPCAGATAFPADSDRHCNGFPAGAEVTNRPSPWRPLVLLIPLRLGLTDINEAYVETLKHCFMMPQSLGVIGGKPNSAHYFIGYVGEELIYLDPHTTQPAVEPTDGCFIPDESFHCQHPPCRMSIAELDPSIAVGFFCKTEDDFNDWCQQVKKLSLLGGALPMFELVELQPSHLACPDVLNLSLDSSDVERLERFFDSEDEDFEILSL
PREPL inhibitor: inhibitors of human prolyl oligopeptidase-like enzyme PREPL | Q4J6C6 | recombinant PREPL, fluorescence polarization activity-based probe | inhibition, % at 5.96 µM | actives 0.68% (n = 320,000);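 note: 0% = enzyme with DMSO and 100% = wells lacking enzyme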
MEKK3 PB1 HTS: MEKK3-MEK5 PB1 interaction, increase or decrease. Q99759. bead-based flow cytometry, Alexa488-MEK5 binding to MEKK3; actives lie on both sides; 0 = blocked by unlabeled MEK5, 100 = vehicle. binding response (% of control), % at 10 µM. actives 1.4% (n = 290,000);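 active = binding response more than 3 SD above or below the average of its plate-row segment, actives on both sides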;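 note: Alexa488 bead fluorescence after subtracting the streptavidin-only scavenger bead signal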
MEKK2 mut-MEK5: signal of MEK5 binding to mutant human MEKK2 PB1 domain. percent response, % at 10 µM. bead flow cytometry, Alexa488-MEK5 binding to MEKK2 mutant. actives 0.35% (n = 290,000); in the data active = percent response above about 24%, passing the limit was not always enough
PREPL inh cf: human PREPL inhibition, confirmation | shares compounds with PREPL inhibitor | recombinant PREPL, fluorescence polarization activity probe | inhibition, % at 5.96 µM | actives 67% (n = 2,000);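 note: 0% = protein with DMSO and 100% = wells lacking protein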
Casp3 counter: caspase-3 inhibition (UBC13 counter-screen); Recombinant caspase-3, Caspase-Glo 3/7 luminescence, 60 min; shares compounds with UBC13 inh; actives 4% (n = 1,400); inhibition, % at 20 µM;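 active = mean inhibition across replicates above about 26%, limit read from the data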;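 note: plate controls were DMSO with caspase-3 for no effect and DMSO wells lacking enzyme for full effect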
Target sequence (P42574 whole entry, looked up): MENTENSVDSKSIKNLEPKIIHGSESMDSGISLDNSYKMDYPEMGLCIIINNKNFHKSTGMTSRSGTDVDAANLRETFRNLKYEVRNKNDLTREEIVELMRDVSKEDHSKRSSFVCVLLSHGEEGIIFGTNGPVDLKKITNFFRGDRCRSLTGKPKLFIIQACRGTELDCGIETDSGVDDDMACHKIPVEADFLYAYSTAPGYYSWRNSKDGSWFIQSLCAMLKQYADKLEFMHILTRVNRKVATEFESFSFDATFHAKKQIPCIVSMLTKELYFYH
UBC13 confirm: human UBC13 polyubiquitin inhibition, confirmed. shares compounds with UBC13 inh. UBC13 polyubiquitination, TR-FRET, biochemical. inhibition, % at 10 µM. actives 68% (n = 1,400). AID 488859; in the data active = inhibition above about 45%
* marks the source's active call; other numbers are inactive results; / = not tested or not shown; [ ] = another dose, or the depositor's remark. Shown are actives, neighbours in structure and some others; about 3.1% of the full set was active somewhere. Cut-off read from the data, not from the text of the source, unless noted: active = inhibition above about 43%; inactive = the rest.

SMILES | MEKK2wt PB1 HTS | UBC13 inh | ATG4B inh | PREPL inhibitor | MEKK3 PB1 HTS | MEKK2 mut-MEK5 | PREPL inh cf | others
COc1ccccc1NC(=O)Nc1nc(CC(=O)Nc2cc(F)ccc2F)cs1 | / | 44 | 11 | -2 | / | / | /
CCN1CCN(c2cc(N3CCN(C(=O)c4ccco4)CC3)c3c4c(onc24)-c2ccccc2C3=O)CC1 | 86 | -152 | 24 | 70* | 78*[inhibitor] | -1 | 68*
COc1ccc(CNC(=O)COC(=O)c2ccc(OCc3c(C)noc3C)cc2)cc1OC | 110 | -6 | -5 | 0 | 98 | 9 | /
CC(C)Sc1ccccc1C(=O)Nc1ccc2c(c1)n(C)c(=O)n2C | 98 | 37 | -15 | / | 93 | -1 | /
CC[C@@H](C)[C@@H]1CN([C@@H](CN2CCC[C@H]2CN2C(N)=NC[C@H]2C(C)C)C(C)C)C(=N)N1CCCC1CCCC1 | / | 53* | 9 | 54* | / | / | 50* | Casp3 counter=0;UBC13 confirm=56*
CCOC(=O)N1CCC(NC(=O)C2CCN(C(=O)c3cc4oc(C)cc4n3Cc3c(F)cccc3Cl)CC2)CC1 | 94 | 8 | -17 | 55* | 98 | -7 | 52*
Cc1nc(SCC(=O)c2cccc([N+](=O)[O-])c2)n[nH]1 | 98 | -5 | -5 | 15 | 101 | -3 | /
O=C(O)[C@H]1CCCC[C@H]1C(=O)Nc1ccc(Nc2ccccc2)cc1 | 103 | -7 | -5 | 93* | 90 | -2 | 8
CC(C)OCC(O)CN1CCN(CCN2C(=O)c3cccc4cccc(c34)C2=O)CC1 (stereo not given) | 100 | -11 | -7 | 5 | 101 | 3 | /
O=C(Sc1n[nH]c(=O)[nH]c1=O)c1ccccc1 | / | / | 3 | / | / | / | /
CCOc1ccc(/C=C2\SC(N3CCc4ccccc4C3)=NC2=O)cc1 | 95 | -2 | 39 | -28 | 132 | -1 | /
CCc1nc(SCC(=O)Nc2ccc(N(C)C)cc2)c2ccccc2n1 | 109 | -9 | -2 | 17 | 108 | 11 | /
CC(C)NC(=O)c1ccc(NC(=O)CC2SC(N3CCCCC3)=NC2=O)cc1 (stereo not given) | / | 2 | 7 | 80* | / | / | 18
CC(C)[C@H](NS(=O)(=O)c1ccccc1)C(=O)OCc1cc([N+](=O)[O-])cc2c1OCOC2 | / | / | 1 | / | / | / | /
CC1=CC(C)(C)Nc2ccc(OC(=O)CCN3C(=O)c4ccccc4C3=O)cc21 | 95 | 5 | 27 | 79* | 94 | -1 | 78*
O=C(CN1CCN(c2ccc(O)cc2)CC1)Nc1cc([N+](=O)[O-])ccc1Cl | 15* | 8 | -5 | 52* | 96 | 19 | 53*
CC1=C(C)C(=O)C(N2CCOCC2)=CC1=O | 109 | / | 10 | / | 102 | 15 | /
O=C1OC[C@H]2CCCN2C(=O)[C@@H](CC(=O)N(CCO)Cc2ccccc2)C/C=C\C[C@H]1Cc1ccc(F)cc1 | / | 20 | -12 | 54* | / | / | 45*
CC(C)CC(NC(=O)C1CCC(C)CC1)C(=O)Nc1ccccn1 (stereo not given) | 98 | -6 | -15 | 0 | 102 | -4 | /
CCC[C@@H](CN1CCC[C@H]1CN1C(N)=NC[C@H]1CC(C)C)N1C[C@@H]([C@H](C)CC)N(CCCC2CCCC2)C1=N | / | 78* | 11 | 46* | / | / | 45* | Casp3 counter=2;UBC13 confirm=83*
CCN(CC)CCN(C(=O)c1ccc2c(c1)CCCC2)c1nc2cc(OC)c(OC)cc2s1 | 119 | 32 | -2 | 49* | 103 | 14 | 34
CSc1nc2[nH]c(=O)n(O)c(=O)c2n1Cc1ccccc1 | / | / | -4 | / | / | / | /
Cc1occc1-c1nnc(SCC(N)=O)o1 | 94 | 0 | 12 | 3 | 95 | -6 | /
CC(C)CN(C(=O)COc1ccc2ccc(=O)oc2c1)C1CCS(=O)(=O)C1 (stereo not given) | 104 | 14 | 14 | 17 | 108 | 3 | /
Nc1cc2nsnc2cc1Br | 99 | -84 | 65* | 46* | 101 | 2 | 32
SMILES | MEKK2wt PB1 HTS | UBC13 inh | ATG4B inh | PREPL inhibitor | MEKK3 PB1 HTS | MEKK2 mut-MEK5 | PREPL inh cf | others
Cc1ccc(Cl)cc1NC(=O)C[n+]1ccc(Cc2ccc([N+](=O)[O-])cc2)cc1 | / | 31 | 1 | 67* | / | / | 6
Cn1c(NNC(=O)c2cccc3ccccc23)cc(=O)n(C)c1=O | 104 | -6 | -12 | 11 | 104 | 9 | /
COc1ccc(OC)c2sc(N(CCN(C)C)C(=O)c3ccc4ccccc4c3)nc12 | 134 | 29 | -1 | 18 | 105 | 11 | /
CC(C)(C)[C@H]1COC(=O)[C@H](Cc2ccc(F)cc2)CC/C=C/C[C@@H](CC(=O)N[C@H](CO)Cc2ccccc2)C(=O)N1 | / | -6 | -4 | 46* | / | / | 49*
COc1cccc(C2CC(c3ccc(F)cc3)Nc3nc(N)nn32)c1 (stereo not given) | 101 | 7 | -8 | 44* | 95 | -3 | 46*
O=C(C[n+]1ccc(Cc2ccccc2)cc1)Nc1ccc([N+](=O)[O-])cc1Cl | 116 | 13 | 1 | 56* | 117 | 9 | 29
C#CCOCCOCCOCCNc1nc(N2CCN(C(=O)CCCCCCCCCCNC(=O)Cn3cc(CCCCCN)nn3)CC2)nc(N2CCN(C(=O)CCCCCCCCCCNC(=O)[C@@H](CCC(=O)O)n3cc(CCCCCN)nn3)CC2)n1 | / | 96* | -8 | 44* | / | / | 35 | Casp3 counter=1;UBC13 confirm=79*
C#CCOCCOCCOCCNc1nc(N2CCN(C(=O)CCCCCCCCCCNC(=O)Cn3cc(CCCCCN)nn3)CC2)nc(N2CCN(C(=O)CCCCCCCCCCNC(=O)Cn3cc(CCCCCN)nn3)CC2)n1 | / | 118* | 16 | 64* | / | / | 62* | Casp3 counter=-1;UBC13 confirm=121*
COc1ccc(-n2c(-c3ccc(Cl)cc3)c[n+]3c2CCc2ccccc2-3)cc1 | 85 | 6 | -1 | 28 | 75 | -14 | /
CCN(CC)c1ccc(N)cc1 | / | -39 | 0 | 64* | / | / | 39
COc1cccc(C(=O)NC2(C(F)(F)F)N=C3SCCN3C2=O)c1 (stereo not given) | 102 | 13 | 7 | -10 | 100 | 1 | /
COc1ccc(NC(=O)c2sc3ncn(CC(=O)N4CCN(c5ccccn5)CC4)c(=O)c3c2C)cc1OC | 106 | -8 | -11 | 58* | 105 | 4 | 49*
